Results filed as inconclusive are left out. A call without a number means that no potency is given here. Some compounds were tested as several samples or in several runs, with calls that do not always agree. Activity calls are given as the source filed them. The call rests on the fitted dose curve; in most records, active means well fitted cell-killing curve with a large enough effect in the repeat runs; inconclusive means weak or mixed curves, or effect the other way; inactive means flat fitted curve, though single readings scatter.
Potency means the concentration at half of the fitted maximal effect.

The assay in a line: qHTS assay to identify small molecule agonists of the TGF-beta/Smad signaling pathway - cell viability counter screen (AID 1346829). Further: nearly all actives have a fitted effect of over 45% in size. On activity change, negative = cytotoxicity: top concentration of the series differs between compounds. As to conditions: SBE-bla HEK293T viability, CellTiter-Glo luminescence, 5 h; series mostly up to 76.8 µM; activity change, negative = cytotoxicity: at the top concentration. An excerpt: National Center for Advancing Translational Sciences [NCATS]
NIH Chemical Genomics Center [NCGC]
U.S. Environmental Protection Agency [EPA]
National Institutes of Environmental Health Sciences [NIEHS]
National Toxicology Program [NTP]
U.S. Food and Drug Administration [FDA]
Transforming growth factor beta (TGF-beta) superfamily consists of a large number of structurally related dimeric proteins that act as hormones or local mediators in regulating a wide range of biological functions. This superfamily includes TGF-betas themselves, the bone morphogenetic proteins (BMPs) and the activins. These ligands induce oligomerization of serine/threonine receptor kinases and phosphorylate the cytoplasmic signaling molecules of Smad protein family. CellSensor SBE-bla HEK 293T cell line (Life Technologies, Carlsbad, CA), responsive to TGF-beta was used to screen Tox21 10K compound library for identification of agonists/antagonists of the Smad signaling pathway. This cell line contains a beta-lactamase reporter gene under control of the Smad binding element (SBE) stably integrated into HEK 293T cells. Also cytotoxicity of the compounds was tested in parallel by measuring the cell viability using CellTiter-Glo assay system in the same wells.
Tox21 Assay Protocol Summary:
SBE-bla HEK 293T cells were dispensed at 4,000/well in 6 uL of assay medium into black wall/clear-bottom 1536-well plates using a Multidrop Combi (ThermoFisher Scientific, Waltham, MA) dispenser. After the assay plates were incubated at 37 C and 5% CO2 for an overnight, 23 nL of compounds dissolved in DMSO, positive controls or DMSO only was transferred to the assay plate by a Pintool station (Kalypsys, San Diego, CA). The assay plates were incubated at 37 C and 5% CO2 for 5 hr. One uL of LiveBLAzer B/G FRET substrate (Life Technologies) was added using a Flying Reagent Dispenser (FRD, Aurora Discovery, San Diego, CA) and the plates were incubated at room temperature for 2 hr. Fluorescence intensity (405 nm excitation, 460 nm and 530 nm emissions) was measured using an Envision plate reader (PerkinElmer, Shelton, CT). For cytotoxicity read, 4 uL of CellTiter-Glo reagent (Promega Corporation, Madison, WI) was added to each well of the assay plates using FRD. After 30min incubation at room temperature, the luminescence intensity was measured using ViewLux plate reader (PerkinElmer).
Take `Cc1nnc(NS(=O)(=O)c2ccc(N)cc2)s1`: the Potency entry was “inactive”.
As to `CCc1cccc(O)c1`, the Potency entry was “inactive”.
Turning to `COc1ccc2cc3[n+](cc2c1OC)CCc1cc2c(cc1-3)OCO2`, the Potency result was “inactive”.
On to `OCC(O)CS` (stereo not given), for which the “activity change, negative = cytotoxicity” value was -4.16% (inactive).
Take `O=C(O)Cc1c[nH]c2ccccc12`: the Potency result is “inactive”.
`CCCOCC(C)O` (stereo not given): the Potency entry was “inactive”.
Consider `CC(C)=CCC/C(C)=C/C=O`, for which the Potency entry is “inactive”.
Take `OB(O)O`: the Potency result was “inactive”.
Turning to `Cc1ccccc1Cl`, the Potency entry was “inactive”.
As to `OCc1ccc(Cl)cc1Cl`, the Potency result was “inactive”.
In the case of `NC(=O)NC(N)=O`, the Potency entry was “inactive”.
In the case of `C[Si](C)(C)N[Si](C)(C)C`, the Potency result is “inactive”.
Same read-out and setting: with `O=C1O[C@H]([C@H](O)CO)C(O)=C1O` the entry was “inactive”.
In the case of `OCCOCCOCCOCCOCCO`, the Potency result is “inactive”.
Turning to `Cc1cc(CC(=O)O)n(C)c1C(=O)c1ccc(Cl)cc1`, the Potency entry was “inactive”.
The same measure, in the same setting: with `CN1CCCC1=O` the entry was “inactive”; with `CCc1cccc(CC)c1N`, “inactive”; with `NC1CCCCC1N` (stereo not given), “inactive”.
`CC(=O)c1nccs1`: the Potency result is “inactive”.
Same read-out and setting: the entry for `CC/C(C)=N/O` is “inactive”; for `CC(COCC(C)OC(=O)c1ccccc1)OC(=O)c1ccccc1` (stereo not given) it is “inactive”.
Same read-out and setting: the entry for `COc1ccccc1[N+](=O)[O-]` is “inactive”; for `CC1=CC(=O)CC(C)(C)C1` it is “inactive”; for `COCN(COC)c1nc(N(COC)COC)nc(N(COC)COC)n1` it is “inactive”.
In the case of `O=c1n(CCCN2CCN(c3cccc(Cl)c3)CC2)nc2ccccn12`, the Potency result is “inactive”.
On to `O=C1C(N(CO)C(=O)NCO)N(CO)C(=O)N1CO` (stereo not given), for which the Potency entry was “inactive”.
In the case of `CC(C=O)Cc1ccc(C(C)(C)C)cc1` (stereo not given), the Potency result is “inactive”.
Regarding `CO[Si](CCCNCCN)(OC)OC`, the Potency is 31.4 µM (active) and inactive.
As for `CC1(C)C(=O)N(Cl)C(=O)N1Cl`, the Potency entry is “inactive”.
Take `O=C(NCC1CCCCN1)c1cc(OCC(F)(F)F)ccc1OCC(F)(F)F` (stereo not given): the Potency result was “inactive”.
Take `Oc1ccc(Cc2ccccc2O)cc1`: the Potency entry was “inactive”.
For `CN1Cc2c(N)cccc2C(c2ccccc2)C1` (stereo not given), the Potency result is “inactive”.
Turning to `Nc1cccc(C(F)(F)F)c1`, the Potency result is “inactive”.
Take `Cc1ccccc1C=O`: the Potency entry is “inactive”.
On to `O=C1OC(=O)c2c(Cl)c(Cl)c(Cl)c(Cl)c21`, for which the Potency result was “inactive”.
Take `Cc1ccc(C(C)C)cc1`: the Potency result was “inactive”.
For `COC(=O)CCCCC(=O)OC`, the Potency entry was “inactive”.
For the molecule `OC[C@H]1O[C@@H](Oc2ccc(O)cc2)[C@H](O)[C@@H](O)[C@@H]1O`, the Potency result was “inactive”.
As for `CCCCC(CC)COC(=O)c1ccc(C(=O)OCC(CC)CCCC)cc1` (stereo not given), the Potency entry was “inactive”.
The same measure, in the same setting: the entry for `NC(N)=S` is “inactive”.

For the origin of these results see PubChem BioAssay (Tox21).
